# Test results taken from PubChem BioAssay AID488890 (Southern Research Specialized Biocontainment Screening …, 2010).
# Values joined by “and” are separate entries in the source; they are usually repeats but may differ in a detail not shown here. Identical values can stand only once. Among all 320,000 compounds or so, about 1,300 (0.41%) were called active. About 3% were inconclusive and are not listed. No rule for the calls is given here. The list is a sample of the results. Potency and affinity values are given separately.
# Experiment: growth inhibition of non-replicating M. tuberculosis (AID 488890);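 also: plate controls were DMSO cells for no effect and high antibiotic wells for full effect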
# Settings: Mycobacterium tuberculosis non-replicating, at 25 µM, stronger effect = higher value
row,Compound,inhibition
1,COc1cc(OC)nc(-n2ncc(OC)c(Br)c2=O)n1,-12%
2,COC(=O)c1cnn(-c2nc(OC)cc(OC)n2)c1C,-11.5%
3,COc1cc(C(=O)ON=C2C3CC4CC(C3)CC2C4)cc(OC)c1OC,46.9%
4,COc1ccc(-c2nc(CSCC(=O)N3CCN(C(=O)c4ccco4)CC3)c(C)o2)cc1OC,-16.5%
5,CCOC(=O)C1(CCOc2ccccc2)CCN(C(=O)CCSC)CC1,10.9%
6,COc1cccc(/C=C2/SC(=S)N(CCC(=O)N3CCOCC3)C2=O)c1,46.5%
7,O=C(CCN1C(=O)/C(=C\c2ccccc2Cl)SC1=S)N1CCN(c2ccccc2)CC1,73.2%
8,CN1CCN(C(=O)CCN2C(=O)/C(=C/c3ccccc3Cl)SC2=S)CC1,18.9%
9,COc1cccc(/C=C2\SC(=S)N(CCCC(=O)N3CCCCC3)C2=O)c1,79%
10,O=C(c1ccco1)N1CCN(C(=O)c2ccc(COc3ccc(Cl)cc3Cl)o2)CC1,11.7%
11,CS(=O)(=O)c1ccc2nc(NC(=O)CN3C(=O)C4CC=CCC4C3=O)sc2c1 (stereo not given),-9.69%
12,COC(=O)c1ccc(N2NC(=O)/C(=C/c3cc(OC)c(OC)c(OC)c3)C2=O)cc1,13.4%
13,C=CCn1c(O)c(N=NC(=O)c2ccc3c(c2)OCO3)c2ccccc21,11.7%
14,Cc1cc(C)n2nc(CNS(=O)(=O)c3ccc(CC(C)C)cc3)nc2n1,7.85%
15,O=C(NC1CC1)C1CC(=O)N(C2CCCCC2)C1 (stereo not given),-5.51%
16,CC(NC(=O)CSc1nnc(-c2cc3cc(Cl)ccc3o2)n1C)c1ccccc1 (stereo not given),16.7%
17,CNC(C)C#Cc1ccc2c(=O)c3c(OC)cccc3oc2c1 (stereo not given),42.6%
18,CNC(C)C#Cc1ccc2oc3cccc(OC)c3c(=O)c2c1 (stereo not given),57.7%
19,CCOc1ccc(S(=O)(=O)N2CCC(C(=O)N3CCCCCC3)CC2)cc1C,21.6%
20,O=[N+]([O-])c1ccc(N2CCCCC2)cc1SCCO,7.65%
21,CC(C)NC(=O)c1ccc(CN2CCc3ccccc3C2)cc1,-40%
22,CC(=O)Nc1ccc(NC(=O)c2ccc(CN3CCc4ccccc4C3)cc2)cc1,28.5%
23,CCOC(=O)C1=C(C)Nc2sc(C(=O)c3ccc(OC)cc3)c(N)c2C1c1ccc(C(=O)OC)cc1 (stereo not given),26.4%
24,CCCCCC(=O)NC(=S)Nc1cccc(-c2nc3ncccc3o2)c1,-12.6%
25,COC(=O)c1ccc(C)c(NC(=O)CSc2nc3[nH]c(=O)cc(O)c3s2)c1,11.9%
26,Nc1ccc(C(=O)OCC(=O)N2CCc3ccccc3C2)cc1[N+](=O)[O-],39%
27,COc1cccc(C(=O)OCC(=O)N2CCc3ccccc3C2)c1,43.9%
28,COc1cccc(-c2nc(-c3ccccc3)c(-c3ccccc3)[nH]2)c1OCC(=O)O,4.59%

row,Compound,inhibition
1,O=[N+]([O-])c1cc(C(F)(F)F)ccc1NC1CCN(Cc2ccccc2)CC1,52.5%
2,FC(F)Sc1ccc(-n2c(-c3ccc(Cl)cc3)c[n+]3c2CCC3)cc1,-0.67%
3,CCOc1ccc(C(=O)NCc2ccncc2)cc1OCC,-10.7%
4,NS(=O)(=O)c1ccc(OC(=O)CNC(=O)OCc2ccccc2)cc1,6.9%
5,Cc1ccc(S(=O)(=O)N2CCN(C(=O)c3c(-c4ccccc4)noc3C)CC2)cc1C,8.79%
6,O=C(O)COc1ccc(Br)cc1CP(=O)(c1ccccc1)c1ccccc1,-5.1%
7,CCOC(=O)c1c(C)nn(-c2ncccc2NC(=O)NC(C)C)c1C,-15.3%
8,Cc1ccc(-c2cn(-c3ccccc3)c3[n+]2CCCS3)cc1,9.74% and -19.1%
9,c1ccc(-c2cn(-c3ccccc3)c3[n+]2CCCS3)cc1,-2.11%
10,CCn1cc(C(=O)NC(=S)Nc2ccccc2[N+](=O)[O-])cn1,26.2%
11,COCCNC(=O)C(c1ccc(O)cc1)N(Cc1cccs1)C(=O)CCC(=O)Nc1ccccn1 (stereo not given),7.81%
12,CCn1c(SCc2ccc([N+](=O)[O-])cc2)nnc1C(C)NC(=O)c1ccccc1Br (stereo not given),-7.9%
13,COc1ccc(CNC(=O)c2cc3c(C)nc4ccccc4c3o2)c(OC)c1,31.7%
14,COC(=O)C1CC(c2ccc(Cl)cc2)=NO1 (stereo not given),10.9%
15,O=C(OCC1CC(c2ccccc2)=NO1)c1ccc(Cl)cc1 (stereo not given),25.9%
16,CC(NS(=O)(=O)c1ccc2c(c1)oc(=O)n2C)c1ccccc1 (stereo not given),-7.19%
17,CC1Oc2ccccc2N(CC(=O)NC2CCCCC2)C1=O (stereo not given),-12.6%
18,COc1ccc(S(=O)(=O)N=Nc2c(O)[nH]c3ccccc23)cc1,2.14%
19,O=C(Nc1cccc(Br)c1)c1ccc(OC2CSC2)cc1,79.7%
20,O=C(NCCNC(=O)c1cccc(O)c1)c1cccc(O)c1,-13.5%
21,CCOC(=O)c1cc2c(C)[nH]c(C)c2cc(C(=O)OCC)c1=O,-5.61%
22,CC(=O)Nc1ccc(NC(=O)C(C)Oc2ccc(Cl)cc2Cl)cc1 (stereo not given),4.67%
23,CC(Oc1ccc(Cl)cc1Cl)C(=O)Nc1ccc(O)cc1 (stereo not given),-1.96%
24,CC(=O)c1cnc(Nc2nc(C)c3cc(C)c(C)cc3n2)nc1C,16.2%
25,COc1ccc(-c2cc3ccccc3oc2=O)cc1,24.3%
26,O=c1oc2ccccc2cc1-c1nc(-c2ccccc2)no1,-0.8%
27,COc1ccc(-c2nc3c(c(SCC(=O)N4CCOCC4)n2)COC(C)(C)C3)cc1,-3.27%
